Measurements reported in PubChem BioAssay AID463173 (ICCB-Longwood Screening Facility, Harvard Medical School, 2010).
About 4,300 (8.3%) of roughly 52,000 compounds were called active. Shown is part of a subset that was picked to be rich in actives. Unmarked numbers belong to inactive results. Rule as the data show it: active = survival mostly below about 52% (no sharp cut-off); inactive = mostly above about 56%.

Each molecule was assayed on DeltatarO mutant (assay: growth inhibition of S. aureus wild type versus tarO mutant, primary screen, teichoic acid synthesis inhibitors, RN4220, OD600 (AID 463173)). Conditions: OD600, 18 h, stronger effect = lower value, screened at 18.75 µg/mL (by protocol).

Row | Compound | survival
1 | COc1ccc(Nc2c(-c3ccccn3)nc3ccc(Cl)cn23)cc1 | 93%
2 | Fc1ccccc1N1CCN(Cc2nnc(-c3ccc4c(c3)OCO4)o2)CC1 | 85%
3 | COc1ccc(-n2c(SCC(=O)N3CCC(C)CC3)nc3c([nH]c4ccccc43)c2=O)cc1 | 70%
4 | O=C(CSc1nnnn1C1CCCC1)c1ccc2c(c1)OCCO2 | 70% (active)
5 | CC1(C)Oc2ccc(C(=O)Nc3ccccc3)cc2N(CC(=O)N2CCCC2)C1=O | 103%
6 | CCN1CCSc2ccc(C(=O)NCc3cccc(F)c3)cc21 | 61%
7 | COc1ccc(NC(=O)c2c(NC(=O)COc3ccccc3)sc3c2CCCCC3)cc1 | 72%
8 | Cc1cc(C)n(CC(C)O)c(=O)c1C#N (stereo not drawn) | 108%
9 | CCOC(=O)Cc1c(C)nc2cc(-c3ccc(C(C)(C)C)cc3)nn2c1C | -4% (active)
10 | Cc1cccc(N2CC(c3nc4ccccc4n3CCC3CCCCC3)CC2=O)c1 (stereo not drawn) | 31% (active)
11 | Cc1ccc(OCC(=O)Nc2cccc3ccc(C)nc23)c(C)c1 | 62%
12 | O=C(O)CCSc1nc2ccccc2o1 | 87%
13 | CCC(=O)Nc1ccc(NC(=O)c2ccc(F)cc2)nc1 | 85%
14 | CC(=O)OCc1cnc(C)c2oc(=O)c(C(=O)Nc3ccc(C)cc3Cl)cc12 | 128%
15 | COc1ccc(/C=C(\C#N)c2nc(-c3cc(Cl)ccc3OC)cs2)cc1 | 91%
16 | O=S(=O)(Nc1c(F)cccc1F)c1ccc2c(c1)OCCO2 | 63%
17 | O=C(CN1C(=O)CSc2ccc(S(=O)(=O)N3CCCCC3)cc21)NCc1ccc(F)cc1Cl | 79%
18 | COc1ccc(CNC(=O)CCCn2ccc3cc(S(=O)(=O)N4CCCC4)ccc32)cc1 | 101%
19 | CCC(Cn1nnc2ccccc2c1=O)NC(=O)Nc1cccc(Cl)c1 (stereo not drawn) | 39% (active)
20 | CCOC(=O)N1CCC(NC(=O)c2ccc3c(c2)N(Cc2ccc(F)cc2)C(=O)c2ccccc2S3=O)CC1 (stereo not drawn) | 58%
21 | CCN(CC)c1ccc(-c2nc(-c3ccccc3C)no2)cc1[N+](=O)[O-] | 68%
22 | CCOC(=O)c1ccc(NC(=O)CC2Nc3ccccc3NC2=O)cc1 (stereo not drawn) | 62%

Row | Compound | survival
23 | NC(=O)C1CCN(C(=O)c2cc(-c3ccccc3)on2)CC1 | 98%
24 | CCOc1ccc(OCC)c(Nc2nc3ccccc3c3nnc(C)n23)c1 | 91%
25 | CCNC(=O)c1c(NC(=O)c2nc(S(=O)(=O)CC)ncc2Cl)sc2c1CCCC2 | 34% (active)
26 | Cc1cc(C)n(-c2nc3ccccc3nc2Nc2cccc(C(=O)NCCc3ccccc3)c2)n1 | 93%
27 | COc1ccc(C(=O)Nc2ccc(N3CCOCC3)c(C(F)(F)F)c2)cc1OC | 91%
28 | COC(=O)c1ccc2nc(C)cc(Nc3ccc(O)cc3)c2c1 | 186%
29 | CCOc1ccc(NC(=O)CSc2ncc(S(=O)(=O)c3ccc(F)c(C)c3)c(=O)[nH]2)cc1 | 58%
30 | C#CCOc1c(Br)cc(C2C(C(=O)OC)=C(C)NC3=C2C(=O)c2ccccc23)cc1OCC (stereo not drawn) | 62%
31 | O=C(/C(=N/O)n1cncn1)c1ccc(Cl)cc1Cl | 72%
32 | Cc1ccc(-c2nc(-c3cc4cccc(OCc5ccccc5F)c4oc3=O)no2)cc1 | 60%
33 | CC1C(=O)Nc2ccc(S(=O)(=O)Nc3ccccc3Br)cc2NC1=O (stereo not drawn) | 90%
34 | COc1ccc(C)cc1NC(=O)N1CC(C)Sc2ccccc21 (stereo not drawn) | 55%
35 | O=C(c1ccc2c(c1)N(Cc1c(F)cccc1Cl)C(=O)c1ccccc1S2)N1CCCC1 | 74%
36 | O=C(CN1CCC(N2CCCCC2)CC1)Nc1ccc2c(c1)OCCO2 | 96%
37 | CCCOC(=O)c1cccc(Nc2nc(C(=O)OCC)nc3ccccc23)c1 | 20% (active)
38 | COC(=O)c1ccc2c(c1)N(CC(=O)Nc1ccc(C)cc1Cl)C(=O)c1ccccc1S2 | 76%
39 | Cc1ccc(CCNC(=O)CCSCc2ccc(Cl)cc2)cc1 | 82%
40 | COc1ccccc1-c1nc(SCC(=O)c2ccccc2)n[nH]1 | 53% (active)
41 | Cc1cccc(NC(=O)CN(C)S(=O)(=O)c2cnc[nH]2)c1C | 97%
42 | CCOC(=O)Cc1ccc(NC(=O)NCc2cccn2Cc2ccccc2)cc1 | -4% (active)
43 | Cc1ccc2c(c1)N(C(=O)Nc1cccc3c1CCCC3)CC(C)O2 (stereo not drawn) | 56%
44 | O=C(Nc1ccc(C(=O)N2CCN(c3ccc(Cl)cc3)CC2)cc1)c1nsc2ccccc12 | 72%

Row | Compound | survival
45 | CCC1CCCCN1C(=O)CSc1nc2c([nH]c3ccccc32)c(=O)n1-c1cccc(OC)c1 (stereo not drawn) | 66%
46 | Cc1ccccc1-c1noc(-c2nnn(-c3ccccc3C)c2N)n1 | 94%
47 | COc1ccc(C(=O)N(Cc2cc(OC)c(OC)c(OC)c2)CC2CCCO2)cc1 (stereo not drawn) | 48%
48 | COc1ccc(NC(=O)NC2COc3ccccc3C2)c(OC)c1 (stereo not drawn) | 98%
49 | COc1cc2ccccc2cc1C(=O)Nc1cccc(-c2nc3cc(C)c(C)cc3o2)c1C | 45% (active)
50 | COc1cc(NC(=O)CN2C(=O)c3ccccc3Sc3ccc(C(=O)N4CCCC4)cc32)cc(OC)c1 | 72%
51 | COCC(=O)Nc1nc(-c2ccccc2)cs1 | 112%
52 | COc1ccc(C(=O)Nc2nc3ccccc3n2CCOc2ccc(Cl)cc2)cc1 | -5% (active)
53 | Cc1ccc2nc(-c3ccc(Cl)cc3)cc(C(=O)OCC(=O)c3ccccc3)c2c1 | 58%
54 | CC(=O)Nc1ccc(S(=O)(=O)N2CCN(Cc3ccccc3Cl)CC2)cc1 | 62% (active)
55 | CCCCn1c(=N)n(CCCOc2ccc(F)cc2)c2ccccc21 | 48%
56 | Cc1ccc(C)c(N2CCN(S(=O)(=O)c3cnc(N)nc3)CC2)c1 | 86%
57 | CCCc1ccc(OCc2ccc(C(=O)Nc3ccccc3C(=O)OC)o2)cc1 | -2% (active)
58 | CCOc1ccc(CCNC(=O)c2sc3ncccc3c2-n2c(C)ccc2C)cc1 | 106%
59 | Cc1oc(-c2ccccc2F)nc1CSCC(=O)N1CCN(c2ccccc2)CC1 | 62%
60 | COc1ccc(-n2c(SCC(=O)N3CCCc4ccccc43)nc3c([nH]c4ccccc43)c2=O)cc1 | 101%
61 | Cc1ccc(NC(=O)CSc2nc3n[nH]c(C)c3c(=N)n2-c2cccc(C)c2)cc1 | -5% (active)
62 | O=C(Nc1cc(F)ccc1F)C1COc2ccccc2C1 (stereo not drawn) | 69%
63 | CCCCN(CCCC)CCNC(=O)Cn1nc(CC)n2c(cc3sc(C)cc32)c1=O | 85%
64 | COc1cccc(Nc2nc3ccccc3c3nncn23)c1 | 89%
65 | O=C(CSc1nc2ccccc2n1Cc1cccc(F)c1)N1CCN(c2ccc(F)cc2)CC1 | 64%
66 | COC(=O)c1c(NC(=O)CCCOc2ccc(C)cc2)sc2c1CCCC2 | 8% (active)

Row | Compound | survival
67 | CC1(C)CC(=O)C=C(NCC2CCNCC2)C1 | 95%
68 | COc1cccc(NC(c2nnc(-c3ccccc3)o2)c2ccc(F)cc2Cl)c1 (stereo not drawn) | 54%
69 | COc1ccc(CCNS(=O)(=O)c2ccc(N3CCCCS3(=O)=O)cc2)cc1OC | 69%
70 | CCc1cccc(CC)c1NS(=O)(=O)c1ccc2c(c1)CCN2C(=O)C1CC1 | 90%
71 | CCOc1ccc(CCNC(=O)c2cc3c(s2)-c2ccccc2OC3)cc1OCC | 67%
72 | O=C(O)C1CC(=O)N(CCCN2CCOCC2)C1 (stereo not drawn) | 96%
73 | CCCCNC(=O)CSc1c2c(nc3ccc(Cl)cc13)CCCC2 | 38% (active)
74 | CCN(CC)C(C)C#Cc1ccccc1 (stereo not drawn) | 95%
75 | COc1cc(C(=O)N(Cc2ccc(N(C)C)cc2)CC2CCCO2)cc(OC)c1OC (stereo not drawn) | 47% (active)
76 | Cn1c(=O)c2cc(C(=O)NCCCN3CCN(c4ccc(F)cc4)CC3)sc2c2ccccc21 | 70%
77 | Cc1cc(C)cc(NC(=O)C2CCN(S(=O)(=O)c3cn(C)cn3)CC2)c1 | 98%
78 | COC(=O)c1ccc(Cl)cc1NC(=O)NCCc1c(C)nn(C)c1C | 81%
79 | O=C(NCCN1CCN(c2ccccc2)CC1)Nc1ccccc1Br | 87%
80 | CCOC(=O)C1CCN(C(=O)c2ccccc2N(C)S(C)(=O)=O)CC1 | 107%
81 | CCOC(=O)c1c(Nc2ccc(F)cc2)nnc(-c2ccccc2)c1-c1ccccc1 | -3% (active)
82 | Cc1ccc2sc(-c3ccc(N)cc3)nc2c1 | 12% (active)
83 | CCn1c(=O)c2cc(C(=O)Nc3cccc(C(F)(F)F)c3)sc2c2ccccc21 | 84%
84 | Cc1ccc2nc(CSc3nnc(NC(=O)C(C)C)s3)cc(=O)n2c1 | -1% (active)
85 | COc1ccc(OC)c(C2=NS(=O)(=O)N(C)C(C(=O)Nc3ccc(F)cc3F)=C2)c1 | 72%
86 | Cc1cc(C(F)(F)F)n2nc(-c3ccc(Br)cc3)cc2n1 | 66%
87 | Cc1ccccc1C(=O)NCC(c1cccnc1)N1CCc2ccccc21 (stereo not drawn) | 44% (active)
88 | O=C(COc1ccc(F)cc1)Nc1cccc(OCc2cc(=O)n3ccccc3n2)c1 | 102%
